A selection: hits, their analogues and other compounds. The true share with any hit is near 11%.
FBPA coupling cs = counter-screen for Giardia aldolase inhibitors: coupling enzyme system; coupling enzyme system counterscreen, AmpLite Red fluorescence; activity change, negative = inhibition, % at 58.2 µM, hits read low; actives 0.67% (n = 290,000); AID 2472; in the data active = activity change below about -30%
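Counterscreen of the coupled detection system alone, without aldolase: glyceraldehyde-3-phosphate coupling enzymes plus AmpLite Red readout. Compounds at 57.5 uM final, 10 min RT preincubation, 20 min RT reaction, fluorescence 525/598 nm.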
Tau fluor cs = counter-screen for tau fibril formation inhibitors. AID 1463. tau K18 P301L Alexa594 fluorescence, heparin fibrillization. actives 0.93% (n = 280,000). Potency, µM (highest dose often 57.7 µM), for the others: at the highest dose activity change, negative = decrease; note: potency is the fitted concentration of half-maximal effect; nearly all actives have a fitted effect of over 55% in size
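Human K18 P301L tau (15 uM unlabeled plus 0.24 uM Alexa 594-labeled, final) in 100 mM sodium acetate pH 7 was mixed with compound and 20 uM heparin and incubated 6 hr at 37 C.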
G9a inh = blocks human histone lysine methyltransferase G9a; G9a H3K9 monomethylation, AlphaScreen, 2 h; AID 504332; Q96KQ7; actives 8.8% (n = 350,000); Potency, µM (top dose mostly 102 µM), for the others: top-dose activity, negative = inhibition, actives largely listed as inhibitors; note: potency is the fitted concentration of half-maximal effect; nearly all actives have a fitted effect of over 75% in size
Target sequence (Q96KQ7 913-1193 limits assumed): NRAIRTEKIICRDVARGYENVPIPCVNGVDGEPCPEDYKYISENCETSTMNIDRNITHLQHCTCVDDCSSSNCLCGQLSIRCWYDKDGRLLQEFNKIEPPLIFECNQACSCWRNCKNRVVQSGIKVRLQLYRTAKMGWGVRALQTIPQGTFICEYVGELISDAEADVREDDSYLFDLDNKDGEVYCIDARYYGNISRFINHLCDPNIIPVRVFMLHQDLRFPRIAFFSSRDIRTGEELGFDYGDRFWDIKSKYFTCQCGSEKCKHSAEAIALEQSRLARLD
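Compounds were preincubated with 20 nM G9a for 15 min, after which biotinylated H3K9 peptide (500 nM) and SAM (20 uM) started a 2 h room-temperature reaction. Monomethylated product was quantified by antibody-based AlphaScreen chemiluminescence.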
Sfp inh = Sfp phosphopantetheinyl transferase inhibition | Biochemical Sfp PPTase activity, qHTS | Potency, µM, for the others: largest response in the series, negative = inhibition, most hits filed as inhibitors | Q9F4F7 | actives 3.5% (n = 310,000) | AID 1490;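 note: the enzyme is Sfp with the accession as filed and its product quenches rhodamine fluorescence; potency is the fitted concentration of half-maximal effect; 0% = enzyme reaction without inhibitor and -100% = no enzyme wells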
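After 15 min at room temperature with compound, 15 nM Sfp received 5 uM rhodamine-CoA plus 12.5 uM BHQ-2-ybbR (50 mM Hepes pH 7.6, 10 mM MgCl2). Rate came from the fluorescence difference over 30 min, ex 525/em 598 nm.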
Tau FP inhib = inhibitors of human tau fibril formation. Potency, µM (titrated, usually from 57.7 µM), without a hit: at the top dose activity, negative = inhibition, hits mostly inhibitors. K18 P301L tau heparin fibrillization, Alexa594 FP, 6 h. P10636. AID 1468. actives 0.39% (n = 280,000); note: potency is the fitted concentration of half-maximal effect; nearly all actives have a fitted effect of over 55% in size
Target sequence (P10636 561-689 P618L limits assumed): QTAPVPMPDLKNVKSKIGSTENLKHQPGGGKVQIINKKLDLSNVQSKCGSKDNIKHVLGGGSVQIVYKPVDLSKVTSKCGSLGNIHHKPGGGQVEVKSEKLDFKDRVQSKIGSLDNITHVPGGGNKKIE
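Compound effects on tau fibrillization are measured by Alexa 594 fluorescence polarization (ex 555, em 632 nm). K18 P301L tau is used at 15 uM with 0.24 uM labeled tracer, and 20 uM heparin induces aggregation over 6 hr at 37 C.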
Tau ThT inhib = tau fibrillization inhibition (ThT binding). Potency, µM (series often up to 57.4 µM), for inactives: at the top dose activity, negative = inhibition, most hits filed as inhibitors. actives 2.1% (n = 270,000). AID 1460. recombinant tau K18 P301L, heparin-induced fibrillization, ThT fluorescence. P10636; note: potency is the fitted concentration of half-maximal effect; nearly all actives have a fitted effect of over 55% in size
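Fibril formation assay: tau K18 P301L at 15 uM with trace Alexa 594 label, heparin inducer 20 uM, pH 7 sodium acetate buffer, 37 C for 6 hr; endpoint ThT signal.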
* = called active by the depositor; ? = inconclusive; · = no result shown; [ ] = remark or other dose. Unless noted, calls come from the whole dose curve; as a rule, active = well fitted curve in the direction sought with a large enough effect; inconclusive = small, poorly fitted or top-dose-only effect, or another doubt; inactive = no such curve, though single readings can be large; an effect the other way counts as inactive or inconclusive. Unless noted, % is set by controls: 0 for no effect and ±100 for the full control effect.

SMILES	FBPA coupling cs	Tau fluor cs	G9a inh	Sfp inh	Tau FP inhib	Tau ThT inhib
CCC1CN(C(=O)N2CCC(C(=O)NCc3ccc(C)o3)CC2)c2ccccc2O1 (centres undefined)	·	-23.5%	2.7%	3.5%	-4.5%	12.1%
O=C(COC(=O)C1C2CC3OC(=O)C1C3C2)Nc1ccccc1 (centres undefined)	-6.9	·	50.1µM*	11.2%	·	·
Oc1cccc(C(Nc2nccs2)c2ccc3cccnc3c2O)c1 (centres undefined)	-1.2	?	?	7.7%	?	?
Cn1c(C(=O)NCCN2CCCCCC2)cc2c(=O)n(C)c3ccccc3c21	-14.6	-14.1%	35.5µM*	-24.7%	-9.4%	?
COc1cc(NS(=O)(=O)c2ccc(NC(=O)/C(=C\c3ccccc3OC)NC(=O)c3ccccc3)cc2)nc(OC)n1	7.9	-2.3%	20µM*	10.0%	3.9%	-12.7%
CC(=O)Nc1ccc(/C=N/NC(N)=S)cc1	1.5	-6.0%	18.7%[59 µM]	?	-0.4%	-3.6%
CCc1ccc(NC(=O)CSc2ccc3nc(-c4ccc(OC)cc4)cn3n2)cc1	·	?	20.0%[59 µM]	·	8.2%	-14.1%
[O-][n+]1c2c(c3c4non(O)c4ccc31)CCCC2	-0.3	?	?	-6.3%	9.8%	14.1µM*
O=C(CN1C(=O)S/C(=C\c2cccs2)C1=O)Nc1ccc(O)c(C(=O)O)c1	·	·	?	-14.6%	·	·
CCOC(=O)c1ccc(N2C(=O)CC(NC3CCN(C(=O)c4ccc(F)cc4)CC3)C2=O)cc1 (centres undefined)	5.1	-3.4%	44.7µM*	-8.2%	3.2%	-8.5%
CCCn1c(=N)c(C(=O)NC2CCCC2)cc2c(=O)n3cc(C)ccc3nc21	·	-3.6%	4.2%[59 µM]	·	-0.2%	-3.3%
C/C=C\C=C/C(=O)Nc1cccc(C2=NOC3(C2)C[C@H](C(N)=O)N(C(=O)c2ccc(OC)cc2)C3)c1 (some centres undefined)	1.9	19.0%	?	12.6µM*	0.2%	0.2%
Cc1cccnc1NC(=S)NC(=O)/C=C/c1ccco1	0.2	-26.6%	31.6µM*	-9.7%	?	28.2µM*
Cc1ccc(S(=O)(=O)NCc2cccnc2)cc1	-4.6	·	41.9%	15.3%	·	·
COc1ccc(Cl)cc1NS(=O)(=O)N1CCOCC1	·	·	-2.4%	15.1%	·	·
Cn1c(O)c(N=NC(=N)N)c2ccccc21	-3.6	6.5%	·	-1.6%	-4.1%	-9.2%
Clc1ccc2nc(-c3ccc(Br)s3)cn2c1	-19.0	-16.6%	50.1µM*	19.3%	-3.7%	?
N#C/C(=C\c1ccc(Sc2ccccc2)o1)c1nc2ccccc2[nH]1	-7.2	-26.6%	12.7%[59 µM]	-1.0%	?	3.4%
COc1ccc(-n2nnnc2C2CCN(S(=O)(=O)c3cccc(Cl)c3C)CC2)cc1	·	-21.2%	7.5%[59 µM]	·	-0.9%	-3.8%
Cc1cccn2c(CN(C)CC3Cc4ccccc4O3)c(C(=O)N3CCCCC3)nc12 (centres undefined)	4.4	6.3%	-16.0%	-11.8%	1.3%	-0.3%
O=C(O)c1cccc(S(=O)(=O)Nc2ccc([N+](=O)[O-])cc2O)c1	9.7	-24.3%	22.4µM*	?	?	-25.4%
COc1ccc(-c2ccc(OC)c(C3C4C=CCC(C)C4C(=O)N3Cc3ccccc3)c2)cc1 (centres undefined)	1.1	·	·	2.4%	·	·
Cc1ccc(/C=C/S(=O)(=O)NCC(=O)OCC(=O)Nc2c(F)cccc2F)cc1	·	·	20µM*	·	·	·
CC[C@H](C)[C@H](NC(=O)[C@@H]1CCCN1C(=O)[C@H](Cc1cnc[nH]1)NC(=O)[C@@H](NC(=O)[C@H](Cc1ccc(O)cc1)NC(=O)[C@@H](NC(=O)[C@H](CCCN=C(N)N)NC(=O)CNC)C(C)C)[C@@H](C)CC)C(=O)O	1.1	·	·	23.8%	·	·
CCCCCCC1=Cc2cc(OC)c(OC)cc2C(C(C(C)=O)C(=O)OC)O1 (centres undefined)	-6.6	-3.8%[11.6 µM]	·	12.6%	-6.1%[11.6 µM]	-14.4%[11.5 µM]
SMILES	FBPA coupling cs	Tau fluor cs	G9a inh	Sfp inh	Tau FP inhib	Tau ThT inhib
Cc1ccc(-c2ccc(C3C(C#N)=C(N)Oc4n[nH]c(C)c43)o2)cc1 (centres undefined)	-2.8	12.6µM*[quencher]	?	50.1µM*	-11.7%	6.31µM*
CCOc1ccc(CCNC(=O)c2ccc(C)c(-n3c(C)nc4cccnc43)c2)cc1OCC	·	-1.3%	2.1%[59 µM]	·	-2.8%	5.7%
CCCCOc1ccc(CN2CCCCC2)cc1	0.1	-8.1%	-32.6%[59 µM]	-13.8%	4.7%	-7.5%
c1ccc(-n2cccc2CNC2CCCCC2)cc1	0.8	-1.9%	?	-13.9%	-2.9%	-6.9%
S=C(NCc1ccco1)N1CCN(Cc2ccco2)CC1	1.8	4.4%	7.08µM*	-29.6%	5.5%	4.8%
CCCc1ccc(Oc2c(-c3ccc(O)c(C)c3O)n[nH]c2C)cc1	-0.4	12.6µM*[quencher]	?	26.9%	?	28.2µM*
CCCCCCCCCn1ccc(=N)cc1	6.2	2.0%	5.3%	-23.8%	0.7%	6.9%
CCOc1ccccc1C(=O)NCC(=O)N1CCN(Cc2ccc3c(c2)OCO3)CC1	·	·	23.0%[12.7 µM]	·	·	·
O=C(CSc1ccc([N+](=O)[O-])cn1)Nc1ccc2[nH]c(=O)[nH]c2c1	-3.0	·	31.6µM*	-10.7%	·	·
Nc1cc2c(cc1[N+](=O)[O-])OCCO2	-4.2	5.2%	9.8%[59 µM]	6.3%	5.1%	?
CC(=O)c1ccc(NC(=O)Cn2cnc(S(=O)(=O)N3CCC(C)CC3)c2)cc1	·	·	0.6%	0.6%	·	·
COC(=O)c1cccc(NC(=O)c2nsc3ccccc23)c1	·	?	4.47µM*	·	-22.8%	-17.0%
CCOC(=O)CNc1ccc2c(c1)OCO2	-38.4*	-28.4%	?	20µM*	?	31.6µM*
CN(C)C(=O)NC1C=CS(=O)(=O)C1 (centres undefined)	2.8	3.2%	-41.2%	-25.2%	1.0%	5.0%
CCC(CC)N1CCN(C(=O)c2cccc(Cl)c2)CC1	2.1	·	7.94µM*	-15.5%	·	·
Cc1cccc(NC(=O)c2cccc(N3CCCS3(=O)=O)c2)c1	·	-7.1%	2.4%[59 µM]	·	-5.9%	-9.9%
CN(C)S(=O)(=O)c1cccc(NC(=O)c2ccc(N3CCOCC3)c([N+](=O)[O-])c2)c1	-2.5	-27.6%	50.1µM*	?	-4.8%	?
COc1cscc1C(=O)O	0.0	-4.5%	-2.4%	3.7%	-3.8%	-4.3%
S=C(Nc1ccc2nsnc2c1)N1CCCC1	-24.8	-19.1%	·	14.1µM*	?	25.1µM*
COc1cccc2c1C(=O)C=C(C)C2=O	-38.8*	7.08µM*[quencher]	-8.0%[59 µM]	-3.6%	?	7.08µM*
COc1ccc(CCN2C(=O)c3ccccc3C2(O)c2ncc[nH]2)cc1OC (centres undefined)	3.8	1.4%	22.4µM*	?	-0.1%	1.3%
CCn1c(O)c(C=Nc2ccccc2)oc1=S	1.6	-6.7%	28.2µM*	?	-5.8%	-18.0%
